# Sampled rows, rich in hits. Any-hit rate of the full collection: about 2.3%.
# Pol kappa inh-1 – inhibitors of human DNA polymerase kappa; AID 588579; 400,000 compounds, 0.53% hits; Q9UBT6; purified Pol kappa, fluorescent DNA synthesis assay, 10 min; Potency, µM (titrated, usually from 107 µM), for inactives: top-dose activity, negative = inhibition, most hits filed as inhibitors; also: % is scaled to controls: 0 for no effect and ±100 for the full control effect
#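 Pol kappa 10 nM + cpd, 15 min RT; start w/ substrate 50 nM final; fluorescence kinetic read, 0 and 10 min. Neg ctrl: buffer, no enzyme.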
# WRN helicase inh-1 – WRN helicase (human) inhibition. Q14191. WRN helicase unwinding, fluorescent forked duplex, kinetic. Potency, µM (top dose mostly 114 µM), for the others: at the highest dose activity change, negative = inhibition, actives largely listed as inhibitors. 360,000 compounds, 0.46% hits; also: % is scaled to controls: 0 for no effect and ±100 for the full control effect; nearly all actives have a fitted effect of over 55% in size
#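 Screening of the MLSMR collection measured strand separation of a quenched forked DNA duplex (100 nM) by 20 nM WRN with 2 mM ATP, all final. Compounds were preincubated with enzyme 15 min at room temperature.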
# Pol eta inh-1 – inhibitors of human DNA polymerase eta; Q9Y253; recombinant Pol eta, fluorescent DNA replication assay; Potency, µM (titrated, usually from 114 µM), inactives show top-dose activity change, negative = inhibition, actives largely listed as inhibitors; 390,000 compounds, 1.2% hits; also: % is scaled to controls: 0 for no effect and ±100 for the full control effect
#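 Pol eta at 10 nM preincubated with compounds 15 min at room temperature; reaction started with fluorescent substrate (50 nM final) and read kinetically at 0 and 10 min.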
# POLB inh – blocks human DNA polymerase beta activity; Pol beta primer extension/strand displacement, fluorescence kinetic; Potency, µM (doses to about 114 µM), for inactives: at the highest dose activity change, negative = inhibition, usual class: inhibitors; 340,000 compounds, 1.3% hits; AID 485314; also: % is scaled to controls: 0 for no effect and ±100 for the full control effect
#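 Values derive from four-parameter Hill fits of normalized kinetic data: reads at 0 and 10 min following addition of 50 nM substrate to 10 nM Pol beta preincubated 15 min with compound.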
# Pol iota inh – inhibitors of human DNA polymerase iota; AID 588590; Q9UNA4; 390,000 compounds, 1% hits; Pol iota fluorescent replication assay, 10 min; Potency, µM (highest dose often 115 µM), inactives show at the highest dose activity, negative = inhibition, most hits filed as inhibitors
#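 Fluorescent replication assay read twice, at 0 min and 10 min after adding 50 nM (final) substrate. Enzyme (10 nM) and compounds were first incubated 15 min at room temperature; enzyme-free buffer wells were negative controls.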
# Pol kappa inh-2 – Pol kappa (human) inhibition, cherry-pick confirmation; Potency, µM, hits mostly inhibitors; AID 720501; purified Pol-kappa, fluorescent strand-displacement substrate; 920 compounds, 76% hits; shares compounds with Pol eta inh-1
# Pol eta inh-2 – confirmation of human DNA polymerase eta inhibitors | shares compounds with Pol eta inh-1 | Pol eta primer extension, TAMRA/BHQ fluorescence, 10 min | Potency, µM, actives largely listed as inhibitors | 2,600 compounds, 64% hits | AID 720502
# WRN helicase inh-2 – WRN helicase inhibition, cherry-pick retest; 610 compounds, 63% hits; AID 720497; shares compounds with WRN helicase inh-1; Potency, µM (highest dose often 57.1 µM), inactives show top-dose activity, negative = inhibition, actives largely listed as inhibitors; WRN helicase DNA unwinding, fluorescence kinetic; also: nearly all actives have a fitted effect of over 65% in size
# TO displacement – counter-screen for WRN helicase inhibitors: DNA binding. Potency, µM (highest dose often 57.1 µM), for the others: at the highest dose activity change, negative = inhibition, usual class: inhibitors. AID 720499. shares compounds with WRN helicase inh-1. 610 compounds, 10% hits. thiazole orange DNA binding displacement, fluorescence;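 also: drop in dye fluorescence marks compound binding to DNA; % is scaled to controls: 0 for no effect and ±100 for the full control effect; nearly all actives have a fitted effect of over 60% in size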
# BLM helicase inh – blocks human BLM helicase in WRN counterscreen | Recombinant BLM helicase DNA unwinding, red fluorescence | shares compounds with WRN helicase inh-1 | Potency, µM (highest dose often 57.1 µM), inactives show at the highest dose activity change, negative = inhibition, hits mostly inhibitors | 610 compounds, 60% hits; also: nearly all actives have a fitted effect of over 60% in size
# * hit, by the source's call; ? = inconclusive; . = not tested or not shown; [ ] = remark or other dose. Calls follow the shape of the dose curve; as a rule, active = well fitted curve in the direction sought with a large enough effect; inconclusive = small, poorly fitted or top-dose-only effect, or another doubt; inactive = no such curve, though single readings can be large; an effect the other way counts as inactive or inconclusive. Potency is read from the fitted curve at half-maximal effect.
SMILES,Pol kappa inh-1,WRN helicase inh-1,Pol eta inh-1,POLB inh,Pol iota inh,Pol eta inh-2,others
COc1ccc(CCNC(=O)c2ccc(-n3c(C)cc4c3CCC(C)C4)cc2)cc1OC (centres undefined),-18%,.,-13%,-14%,-6%,.,
CCc1sc(/C=C(/C#N)C(N)=S)cc1[N+](=O)[O-],-21%,?,20µM*,?,?,43*,
O=c1c(Br)ccc(Br)cc1Br,-6%,10µM*,28µM*,.,7.1µM*,?,WRN helicase inh-2=24µM*;TO displacement=-20%;BLM helicase inh=22µM*
CCN(CCCCO)c1nc(C)nc2c1c(C)c(C)n2-c1c(C)cc(C)cc1C,-7%[60.1 µM],.,.,.,.,.,
Cn1c(SCc2cc(=O)n3cc(Br)ccc3n2)nnc1C1COc2ccccc2O1 (centres undefined),-38%,-10%,?,?,?,.,
N=C1S/C(=C\c2ccc(-c3cccc(Cl)c3)o2)C(=O)N1c1nccs1,-43%,45µM*,10µM*,8.9µM*,?,?,Pol kappa inh-2=24*;WRN helicase inh-2=22µM*;TO displacement=17µM*;BLM helicase inh=7.6µM*
O=C1/C(=C/C=C/c2ccco2)SC(=S)N1c1ccc(O)cc1,7.9µM*,32µM*,3.5µM*,3.2µM*,?,60*,WRN helicase inh-2=12µM*;TO displacement=?;BLM helicase inh=8.6µM*
Cc1cccc2sc(NC(=O)C3CCCO3)nc12 (centres undefined),-5%,-3%,0%,0%,-6%,.,
CCCCCN(CCCCC)C(=O)[C@H](CCC(=O)O)NC(=O)[C@H](Cc1ccc(OP(=O)(O)O)cc1)NC(C)=O,-14%[12 µM],.,.,.,.,.,
COc1ccc(C(=O)NCCc2sc(-c3cccc(F)c3)nc2C)cc1,-12%[60.1 µM],.,-5%,-12%,9%,.,
O=C(Nc1ccc(S(=O)(=O)Nc2ncccn2)cc1)C12CC3CC(CC(Cl)(C3)C1)C2,?,-11%[11.6 µM],18µM*,.,?,30*,Pol kappa inh-2=17*
CCOc1cccc(NC(=O)CSc2sc3c(O)cc(=O)[nH]c3c2C#N)c1,4%,-36%,-3%,-20%,1%,.,
COc1cc(NS(=O)(=O)c2ccc(NC(=S)NC(=O)c3sc4cc(F)ccc4c3Cl)cc2)nc(OC)n1,1%,?,45µM*,32%,?,43*,WRN helicase inh-2=22µM*;TO displacement=-21%;BLM helicase inh=24µM*
COc1ccc(Br)cc1CNc1ccc2[nH]c(=O)[nH]c2c1,-4%,3%,-24%,37%,9%,.,
COc1ccc(Sc2ccc(/C=C3\C(=O)NN(c4ccccc4)C3=O)o2)cc1,?,?,25µM*,45µM*,18µM*,?,WRN helicase inh-2=22µM*;TO displacement=-18%;BLM helicase inh=22µM*
O=C(CN(CCc1c[nH]c2ccccc12)S(=O)(=O)c1ccccc1)N1CCCCCC1,-3%,.,.,.,-7%,.,
N=C1/C(=C/c2ccc(Br)o2)C(=O)N=C2SC(CC(=O)N3CCCC3)=NN12,35µM*,50µM*,8.9µM*,8.9µM*,18µM*,38*,
Cc1cccc(/C=N/NC(=O)c2ccccc2OCc2cccc(Br)c2)n1,0%,-3%[57.1 µM],-16%,13%,24%,.,
CC(=O)Nc1ccc(SCC(=O)c2ccc(Br)s2)cc1,1%,-30%,-15%,3%,?,.,
